Molecules are shown by their SMILES. Several values for one entry are separate records, joined by “and”; a condition that tells them apart may be missing. Identical values can stand only once. About 83,000 compounds went through this panel and 20% of them were active in at least one assay; those are over-represented in the sample as a whole.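 48-hour exposure, single concentration, 96-well plates; percent growth endpoint where 0 means no net growth. Active: below 10.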 Activity calls are given as the source filed them.

Common to all, as to assay: NCI-60 one-dose screen, 48 h (100 = growth as untreated, 0 = no growth, -100 = all killed)
Experiment [1] concerns MOLT-4 leukemia. Particulars: 10 µM.
Experiment [2] deals with RPMI-8226 leukemia. As to conditions: 10 µM.
Experiment [3] has as its system OVCAR-8 ovarian. Particulars: 10 µM.
The test system of experiment [4] is OVCAR-5 ovarian. As to conditions: 10 µM.
Experiment [5] deals with OVCAR-4 ovarian. Particulars: 10 µM.
The subject of experiment [6] is SK-OV-3 ovarian. As to conditions: 10 µM.
For experiment [7], the system named is IGROV1 ovarian. As to conditions: 10 µM.
Experiment [8] deals with OVCAR-3 ovarian. Particulars: 10 µM.
The test system of experiment [9] is HS 578T breast. As to conditions: 10 µM.
Experiment [10] has as its system NCI/ADR-RES ovarian. Particulars: 10 µM.
The test system of experiment [11] is T-47D breast. As to conditions: 10 µM.
Experiment [12] concerns BT-549 breast. As to conditions: 10 µM.
In experiment [13] the test system is MDA-MB-435 melanoma. As to conditions: 10 µM.
Experiment [14] relates to SW-620 colon. Particulars: 10 µM.
In experiment [15] the test system is HCT-116 colon. Particulars: 10 µM.
For experiment [16], the system named is HCC-2998 colon. As to conditions: 10 µM.
Experiment [17] relates to KM12 colon. Particulars: 10 µM.
In experiment [18] the test system is MCF7 breast. Particulars: 10 µM unless noted.

Take `NC(=O)c1cc([N+](=O)[O-])c(Cl)c([N+](=O)[O-])c1`: the growth in experiment [1] is -13.3% (active); in experiment [2] it was -10.4% (active); in experiment [3], 85.1% (inactive); in experiment [4] it was 111% (inactive); in [5], 71.8% (inactive); in experiment [6] it was 104% (inactive). The growth in experiment [7] was 102% (inactive); in experiment [8], -41.1% (active); in [9], 106% (inactive); in [10], 111% (inactive); in [11], 27.5% (inactive); in experiment [12], 113% (inactive). Moreover, the growth in experiment [13] was 109% (inactive); in experiment [14] it was -85.2% (active); in experiment [15], -79.3% (active); in experiment [16], 109% (inactive); in [17] it was 91.6% (inactive).

For `C=C1C(=O)O[C@@H]2C[C@@H](C)[C@@H]3C=CC(=O)[C@@]3(C)[C@@H](O)[C@H]12`, the growth was -48.5% (active) in experiment [1]; 5.71% (active) in experiment [4]; -36.6% (active) in [5]; 11.5% (inactive) in experiment [6]; -90.5% (active) in [7]; -100% (active) in experiment [8]. Moreover, the growth was 18.2% (inactive) in [9]; 12.9% (inactive) in experiment [10]; -58.1% (active) in experiment [11]; -88.2% (active) in experiment [13]; -30.5% (active) in experiment [14]; -4.11% (active) in experiment [18]. Also, the results for the growth in experiment [15], in experiment [16] and in [17] were -93.5% (active), -97.7% (active) and -84.3% (active), respectively.

Regarding `COC1CC2C=C(C)/C=C/C=C/C(=O)NC(c3ccccc3)C/C=C/CCC(O)CC(=O)C2=C1O` (stereo unspecified), the growth was -59.5% (active) in experiment [1]; -69.1% (active) in [3]; -95.6% (active) in experiment [4]; -78.4% (active) in experiment [5]; -91.4% (active) in experiment [6]; -90.2% (active) in experiment [7]. The growth in [8] was -83.9% (active); in experiment [9], -51.4% (active); in experiment [10], -44.5% (active); in experiment [11], -65.5% (active); in experiment [13] it was -90.5% (active); in experiment [14], -75.9% (active). In addition, the growth in experiment [18] is -68.8% (active); in experiment [15] it was -96.7% (active); in [16] it was -53% (active); in experiment [17], -76.1% (active).

As for `[Cl][Hg][c]1ccc(Cl)s1`, the growth in [1] is -11.5% (active); in experiment [3], 60% (inactive); in [4], 28.2% (inactive); in experiment [5], 11.2% (inactive); in [6], 98.2% (inactive); in experiment [7], 26.2% (inactive). Also, the growth was -78.7% (active) in experiment [8]; 59.1% (inactive) in experiment [9]; 57.1% (inactive) in experiment [10]; -68.5% (active) in [11]; 4.96% (active) in experiment [13]; -26.9% (active) in experiment [14]. The growth is 15.8% (inactive) in experiment [15], 111% (inactive) in [16] and 91.1% (inactive) in experiment [17].

In the case of `Cc1ccc(C(=O)C2C(c3ccccc3)N2C2CCCCC2)cc1` (stereo unspecified), the growth was 94.9% (inactive) and 93.3% (inactive) in [1]; 103% (inactive) and 101% (inactive) in [3]; 97.4% (inactive) and 95.9% (inactive) in experiment [4]; 98.4% (inactive) and 87.2% (inactive) in experiment [5]; 102% (inactive) and 96.2% (inactive) in experiment [6]; 119% (inactive) and 92.4% (inactive) in [7]. Also, the growth in [8] was 114% (inactive) and 108% (inactive); in experiment [9], 102% (inactive) and 97.1% (inactive); in experiment [10], 103% (inactive) and 99.7% (inactive); in experiment [11], 87.8% (inactive) and 89.7% (inactive); in experiment [12], 104% (inactive) and 105% (inactive); in experiment [13] it was 95% (inactive) and 88.3% (inactive). The growth in experiment [14] is 106% (inactive) and 95.2% (inactive); in experiment [18], 97% (inactive) and 94.2% (inactive); in experiment [15], 92.5% (inactive) and 75.3% (inactive); in experiment [16], 114% (inactive) and 113% (inactive); in experiment [17], 111% (inactive) and 100% (inactive).

For `S=C=NCCc1ccccc1`, the growth in experiment [1] was 53.4% (inactive); in [2] it was -18.9% (active); in [4] it was 33.2% (inactive); in experiment [5], 69.5% (inactive); in experiment [6], 122% (inactive); in experiment [7] it was 44.1% (inactive). The growth in [8] was 72% (inactive); in experiment [10], 21.4% (inactive); in experiment [11], 40.4% (inactive); in experiment [13] it was 66.4% (inactive); in [14] it was 56% (inactive); in experiment [15], 27.1% (inactive). In addition, the growth in experiment [17] is 41.9% (inactive).

Take `Oc1c(Cl)cc(Cl)c2ccccc12.[Cu+2]`: the growth is 70.7% (inactive) in experiment [1]; 83% (inactive) in experiment [3]; 127% (inactive) in experiment [4]; 55.8% (inactive) in [5]; 87.2% (inactive) in experiment [6]; 74.8% (inactive) in [7]. Also, the growth in experiment [8] was 79.7% (inactive); in [9], 88.9% (inactive); in experiment [10], 91.9% (inactive); in experiment [11], 82.9% (inactive); in experiment [13] it was -83.4% (active); in experiment [14], 88.3% (inactive). Besides, the growth in [18] was 74.3% (inactive); in experiment [15], 71.8% (inactive); in experiment [16] it was 86% (inactive); in experiment [17], 98.9% (inactive).

As to `O=[N+]([O-])c1cc[n+]([O-])c2ccccc12`, the growth was 3.5% (active) in experiment [1]; -31.1% (active) in [3]; -13.7% (active) in [4]; -99.6% (active) in experiment [5]; -18.4% (active) in [6]; -24.3% (active) in experiment [7]. For the same compound, the growth in experiment [8] is 4.56% (active); in experiment [9], 18.7% (inactive); in experiment [10] it was -55.1% (active); in experiment [11], -20.5% (active); in experiment [13] it was -70.7% (active); in experiment [14], -69.3% (active). Moreover, the growth in [18] is -16.7% (active); in experiment [15], -71.2% (active); in [16] it was -94.5% (active); in experiment [17] it was -89.5% (active).

Consider `CC(C)C1(NC(=O)C2CC3c4cccc5[nH]cc(c45)CC3N(C)C2)OC2(O)C3CCCN3C(=O)C(Cc3ccccc3)N2C1=O` (stereo unspecified), for which the growth in experiment [1] is 65.8% (inactive); in experiment [4], 72.2% (inactive); in experiment [5], 70.9% (inactive); in experiment [6] it was 116% (inactive); in [7], 108% (inactive); in experiment [8], 116% (inactive). Also, the growth was 99.5% (inactive) in experiment [9]; 102% (inactive) in experiment [10]; 103% (inactive) in experiment [11]; 102% (inactive) in experiment [13]; 103% (inactive) in [14]; 95.8% (inactive) in [18]. Besides, the growth in experiment [15] was 95.8% (inactive); in experiment [16], 105% (inactive); in [17], 106% (inactive).

Take `COc1cc2c3cc1Oc1c(OC)c(OC)cc4c1C(Cc1ccc(cc1)Oc1cc(ccc1O)CC3N(C)CC2)N(C)CC4` (stereo unspecified): the growth in experiment [18] is 33.8% [100 µM] (inactive) and -96.4% [100 µM] (active).

The values above are taken from PubChem BioAssay (NCI).
